Data from PubChem BioAssay (Tox21).
“And” between values parts separate entries of the source, which are not always exact repeats. Equal entries are not always repeated. Records with an inconclusive call do not appear. Some structures have more than one record in an assay (separate samples or runs), and their calls can disagree. The source made the active and inactive calls. Calls follow the shape of the dose curve; as a rule, active = well fitted curve in the direction sought with a large enough effect in the repeat runs; inconclusive = weak or mixed curves; inactive = no such curve, though single readings can be large; an effect the other way counts as inactive or inconclusive.

Assays:
[1] = Caspase-3/7 induction in HepG2 cells by small molecules, qHTS assay (AID 1346978); also: nearly all actives have a fitted effect of over 15% in size; also: potency is read from the fitted curve at half-maximal effect
Outline: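 Wild-type HepG2 cells (2,000/well) were settled 5 h at 37 C, 5% CO2, then exposed to compounds in DMSO for 17 h. Caspase-3/7 activity was read by luminescence 30 min after adding Caspase-Glo 3/7 reagent at room temperature.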

[2] = Caspase-3/7 induction in CHO-K1 cells by small molecules, qHTS cell viability counter screen (AID 1346979); also: nearly all actives have a fitted effect of over 35% in size; also: potency is read from the fitted curve at half-maximal effect
Outline: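 Cells (CHO-K1, wild type) are plated at 1,500 per well and incubated 5hr. Test compounds in DMSO are then pinned in, followed by 16hr at 37C and 5% CO2. Viability is read by CellTiter-Fluor fluorescence after 1hr.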

[3] = Caspase-3/7 induction in CHO-K1 cells by small molecules, qHTS assay (AID 1346980); also: nearly all actives have a fitted effect of over 15% in size
Outline: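 Wild-type cells were seeded at 1,500 per well and settled 5 hr at 37 C, 5% CO2, then exposed to DMSO-dissolved compounds for 17 hr. Caspase-Glo 3/7 reagent was added, and luminescence was read after 30min at room temperature.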

[4] = Caspase-3/7 induction in HepG2 cells by small molecules, qHTS cell viability counter screen (AID 1346981); also: series mostly up to about 92 µM; nearly all actives have a fitted effect of over 30% in size
Outline: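 Wild-type HepG2 cells (2,000/well) were allowed to settle for 5 hr at 37 C, 5% CO2, then dosed with compounds in DMSO by pin transfer. After 16 hr at 37 C, CellTiter-Fluor was added and fluorescence read 1 hr later.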

[5] = target: Cytochrome P450 2C19 (Homo sapiens) (UniProt P33261); assay: Cytochrome P450 Family 2 Subfamily C Member 19 (CYP2C19) small molecule antagonists: luciferase reporter qHTS assay (AID 1671197); also: nearly all actives have a fitted effect of over 65% in size; also: potency is read from the fitted curve at half-maximal effect; as to activity change, negative = inhibition: series mostly up to about 120 µM
Outline: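 Luminescent readout of CYP2C19 activity: luciferin product detected 20 min after adding detection reagent. Before that, compound and enzyme-substrate mix preincubated 10 min at room temperature; NADPH-regenerating system started a 1 h, 37C reaction. Ketoconazole as positive control.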

[6] = target: Nuclear receptor subfamily 1 group I member 2 (Rattus norvegicus) (UniProt Q9R1A7); assay: Rat pregnane X receptor (rPXR) activation by small molecules, qHTS assay (AID 1346983); settings: rPXR luciferase reporter cells, One-Glo luminescence, 24 h; stronger effect = higher value; also: nearly all actives have a fitted effect of over 20% in size
Outline: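 Cell-based rPXR luciferase reporter assay, 2,000 cells per well, rested 5hr at 37 C before compound addition in DMSO, then 24 hr at 37 C. One-Glo reagent was added and luminescence read after 30 min at room temperature.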

[7] = target: Cytochrome P450 2D6 (Homo sapiens) (UniProt P10635); assay: Cytochrome P450 Family 2 Subfamily D Member 6 (CYP2D6) small molecule antagonists: luciferase reporter qHTS assay (AID 1671196); also: nearly all actives have a fitted effect of over 50% in size; also: potency is read from the fitted curve at half-maximal effect; as to activity change, negative = inhibition: series mostly up to about 120 µM
Outline: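 CYP2D6 enzyme–substrate mix was held with compound for 10 min at room temperature, then NADPH regeneration solution was added and the reaction ran 1 h at room temperature. Luciferin product was detected by luminescence after 20 min with detection reagent.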

[8] = target: Nuclear receptor subfamily 1 group I member 2 (Homo sapiens) (UniProt O75469); assay: Human pregnane X receptor (PXR) small molecule agonists, qHTS assay (AID 1346982); also: nearly all actives have a fitted effect of over 35% in size; also: potency is read from the fitted curve at half-maximal effect
Outline: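 PXR-Luc HepG2 cells (CYP3A4 promoter-driven luciferase) were seeded in medium with 5% charcoal-stripped FBS, left 5 hr at 37 C, then exposed to compounds in DMSO for 24 hr. Luminescence was read after ONE-Glo addition.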
% is scaled to controls: 0 for no effect and ±100 for the full control effect.

Sequence of Cytochrome P450 2C19 (Homo sapiens) (P33261 whole entry, looked up): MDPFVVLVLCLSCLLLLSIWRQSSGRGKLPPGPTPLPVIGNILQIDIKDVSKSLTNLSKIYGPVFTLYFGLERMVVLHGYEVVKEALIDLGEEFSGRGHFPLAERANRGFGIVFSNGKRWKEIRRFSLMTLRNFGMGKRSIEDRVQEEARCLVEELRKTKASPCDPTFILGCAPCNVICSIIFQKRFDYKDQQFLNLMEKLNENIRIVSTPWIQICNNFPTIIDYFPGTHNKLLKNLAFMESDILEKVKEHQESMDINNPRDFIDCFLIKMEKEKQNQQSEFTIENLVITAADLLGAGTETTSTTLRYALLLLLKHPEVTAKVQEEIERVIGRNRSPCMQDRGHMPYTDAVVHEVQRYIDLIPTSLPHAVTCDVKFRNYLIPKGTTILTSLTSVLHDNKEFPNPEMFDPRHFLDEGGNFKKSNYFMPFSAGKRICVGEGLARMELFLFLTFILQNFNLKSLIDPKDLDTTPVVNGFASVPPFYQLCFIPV
Sequence of Nuclear receptor subfamily 1 group I member 2 (Rattus norvegicus) (Q9R1A7 whole entry, looked up): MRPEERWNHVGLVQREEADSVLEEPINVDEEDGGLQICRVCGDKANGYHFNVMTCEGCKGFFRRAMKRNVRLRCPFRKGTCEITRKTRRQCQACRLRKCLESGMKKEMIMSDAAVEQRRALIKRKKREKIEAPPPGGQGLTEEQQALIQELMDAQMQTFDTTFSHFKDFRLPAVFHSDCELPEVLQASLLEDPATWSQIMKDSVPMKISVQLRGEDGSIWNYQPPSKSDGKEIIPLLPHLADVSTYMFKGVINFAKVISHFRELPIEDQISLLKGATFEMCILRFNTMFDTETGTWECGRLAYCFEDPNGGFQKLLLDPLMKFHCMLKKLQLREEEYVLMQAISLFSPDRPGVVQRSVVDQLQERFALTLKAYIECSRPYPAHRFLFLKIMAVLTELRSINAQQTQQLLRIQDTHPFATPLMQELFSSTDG
Sequence of Nuclear receptor subfamily 1 group I member 2 (Homo sapiens) (O75469 whole entry, looked up): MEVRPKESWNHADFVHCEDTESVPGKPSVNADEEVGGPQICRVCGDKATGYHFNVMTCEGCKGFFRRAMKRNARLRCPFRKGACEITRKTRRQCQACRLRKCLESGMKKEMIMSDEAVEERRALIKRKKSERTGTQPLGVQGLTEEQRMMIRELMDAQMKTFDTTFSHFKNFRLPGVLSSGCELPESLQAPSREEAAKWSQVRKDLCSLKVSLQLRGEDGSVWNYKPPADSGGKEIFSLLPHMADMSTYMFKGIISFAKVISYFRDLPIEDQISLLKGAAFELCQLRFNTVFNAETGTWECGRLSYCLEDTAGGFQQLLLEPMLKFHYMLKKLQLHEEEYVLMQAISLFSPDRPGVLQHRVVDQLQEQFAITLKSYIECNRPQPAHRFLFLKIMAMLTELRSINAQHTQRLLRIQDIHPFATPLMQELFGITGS
Sequence of Cytochrome P450 2D6 (Homo sapiens) (P10635 whole entry, looked up): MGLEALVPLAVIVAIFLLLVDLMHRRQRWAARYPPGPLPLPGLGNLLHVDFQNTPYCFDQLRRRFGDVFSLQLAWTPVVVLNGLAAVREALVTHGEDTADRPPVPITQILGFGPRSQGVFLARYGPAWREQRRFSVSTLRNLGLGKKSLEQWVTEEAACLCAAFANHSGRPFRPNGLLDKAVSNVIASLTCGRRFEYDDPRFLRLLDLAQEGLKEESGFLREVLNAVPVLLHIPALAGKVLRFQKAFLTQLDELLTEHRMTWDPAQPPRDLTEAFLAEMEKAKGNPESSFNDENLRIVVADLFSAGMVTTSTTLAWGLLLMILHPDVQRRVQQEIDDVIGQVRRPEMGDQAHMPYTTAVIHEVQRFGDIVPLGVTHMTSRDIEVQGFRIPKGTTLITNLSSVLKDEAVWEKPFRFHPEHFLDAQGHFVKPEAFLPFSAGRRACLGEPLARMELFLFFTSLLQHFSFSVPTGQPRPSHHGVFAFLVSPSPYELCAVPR

CC(C)(C)NC[C@H](O)COc1nsnc1N1CCOCC1
inactive: Potency [1] | Potency [2] | Potency [3] | Potency [4] | Potency [5]

Cc1cc(CC(=O)O)n(C)c1C(=O)c1ccc(Cl)cc1
inactive: Potency [1] | Potency [2] | Potency [3] | Potency [4] | max activation [6] -4.94% and -11.5% | Potency [7]

O=C1O[C@H]([C@H](O)CO)C(O)=C1O
inactive: Potency [1] | Potency [2] | Potency [3] | Potency [4] | Potency [8] | Potency [7] | Potency [5]

Cc1ncc(CO)c(CO)c1O
inactive: Potency [1] | Potency [2] | Potency [3] | Potency [4] | Potency [8] | Potency [7] | Potency [5]

O=[N+]([O-])c1ccccc1C(F)(F)F
inactive: Potency [1] | Potency [2] | Potency [3] | Potency [4] | Potency [8] | Potency [7]
6.95 µM (active) and inactive: Potency [5]

Nc1nc(N)c2nc(-c3ccccc3)c(N)nc2n1
64 µM (active) and inactive: Potency [7]
inactive: Potency [1] | Potency [3] | Potency [4] | Potency [5]
active: Potency [8] 49.1 µM and 61.1 µM and 26.6 µM

Cc1ccccc1C=O
inactive: Potency [1] | Potency [2] | Potency [3] | Potency [4] | Potency [8] | Potency [7] | Potency [5]

Nc1cccc(C(F)(F)F)c1
inactive: Potency [1] | Potency [2] | Potency [3] | Potency [4] | Potency [8] | Potency [7] | Potency [5]

CC(=O)CC(=O)N(C)C
inactive: Potency [1] | Potency [2] | Potency [3] | Potency [4] | Potency [8] | Potency [7] | Potency [5]

Cc1cc(C)cc(O)c1
12.2 µM (active) and inactive: Potency [1]
active: Potency [5] 40 µM and 73.1 µM
inactive: Potency [3] | Potency [8] | Potency [7]
1.73 µM (active) and inactive: Potency [2]

CC(COCC(C)OC(=O)c1ccccc1)OC(=O)c1ccccc1 (stereo unspecified)
inactive: Potency [1] | Potency [2] | Potency [3] | Potency [4] | Potency [8] | Potency [7]
active: Potency [5] 19.9 µM and 11.2 µM

CC(=O)C(C)C
63.4 µM (active) and inactive: Potency [2]
inactive: Potency [1] | Potency [3] | Potency [4] | Potency [8] | Potency [7] | Potency [5]

CCCCCCCCC(=O)O
34.4 µM (active) and inactive: Potency [7]
active: Potency [5] 30.7 µM
inactive: Potency [1] | Potency [3] | Potency [4] | Potency [8]

COCN(COC)c1nc(N(COC)COC)nc(N(COC)COC)n1
active: Potency [8] 54.5 µM
inactive: Potency [1] | Potency [2] | Potency [3] | Potency [7]

O=c1n(CCCN2CCN(c3cccc(Cl)c3)CC2)nc2ccccn12
inactive: Potency [1] | Potency [2] | Potency [3] | Potency [4] | max activation [6] -1.08%

Cc1ccc(Cl)cc1
inactive: Potency [1] | Potency [2] | Potency [3] | Potency [4] | Potency [8] | Potency [5]
33.5 µM (active) and inactive: Potency [7]

N#CCC(=O)O
inactive: Potency [1] | Potency [2] | Potency [3] | Potency [4] | Potency [7] | Potency [5]

CC(C)=CCC/C(C)=C/C=O
inactive: Potency [1] | Potency [2] | Potency [3] | Potency [4] | Potency [8] | Potency [7] | Potency [5]

COC(=O)CCCCC(=O)OC
inactive: Potency [1] | Potency [2] | Potency [3] | Potency [4] | Potency [8] | Potency [7] | Potency [5]

CC/C(C)=N/O
inactive: Potency [1] | Potency [2] | Potency [3] | Potency [4] | Potency [8] | Potency [7] | Potency [5]

NCCNCCNCCN
inactive: Potency [1] | Potency [2] | Potency [3] | Potency [4] | max activation [6] -2.83%

CC(CN1c2ccccc2Sc2ccccc21)N(C)C (stereo unspecified)
active: Potency [2] 61.1 µM | Potency [5] 8.05 µM and 10 µM and 7.76 µM
19.3 µM (active) and inactive: Potency [8]
inactive: Potency [1] | Potency [3]

Cc1ccc(C)c(S(=O)(=O)O)c1
64.4 µM (active) and inactive: Potency [7]
inactive: Potency [1] | Potency [2] | Potency [3] | Potency [4] | Potency [8] | Potency [5]

O=C(NCC1CCCCN1)c1cc(OCC(F)(F)F)ccc1OCC(F)(F)F (stereo unspecified)
inactive: Potency [1] | Potency [2] | Potency [3] | Potency [4] | Potency [5]

C=CC(=O)NCOCCCC
active: Potency [5] 46.2 µM
inactive: Potency [1] | Potency [2] | Potency [3] | Potency [4] | Potency [8]
16.4 µM (active) and inactive: Potency [7]

C[Si](C)(C)N[Si](C)(C)C
inactive: Potency [1] | Potency [2] | Potency [3] | Potency [4] | Potency [7] | Potency [5]
60.6 µM (active) and inactive: Potency [8]

Cc1ccc(C(C)C)cc1
inactive: Potency [1] | Potency [2] | Potency [3] | Potency [4] | Potency [8] | Potency [7] | Potency [5]

CN=C(NC#N)NCCSCc1nc[nH]c1C
inactive: Potency [1] | Potency [2] | Potency [3] | Potency [4]
active: Potency [7] 31.4 µM and 15.5 µM | Potency [5] 22.2 µM and 34.7 µM

CC[N+](CC)(CC(=O)Nc1c(C)cccc1C)Cc1ccccc1
11.2 nM (active) and inactive: Potency [7]
inactive: Potency [1] | Potency [2] | Potency [3] | Potency [4]
39.9 µM (active) and inactive: Potency [5]

Nc1cccc(N)n1
active: Potency [5] 39.9 µM
inactive: Potency [1] | Potency [2] | Potency [3] | Potency [4] | Potency [8]

CCn1cc(C(=O)O)c(=O)c2cc3c(cc21)OCO3
inactive: Potency [1] | Potency [2] | Potency [3] | Potency [4] | Potency [8] | Potency [7] | activity change, negative = inhibition [5] -7.51% [at 23.6 µM]
active: Potency [5] 51 µM

CCCCC(CC)COC(=O)c1ccc(C(=O)OCC(CC)CCCC)cc1 (stereo unspecified)
inactive: Potency [1] | Potency [2] | Potency [3] | Potency [4] | Potency [8] | Potency [7] | Potency [5]

N[C@@H](Cc1cc(I)c(Oc2ccc(O)c(I)c2)c(I)c1)C(=O)O
inactive and 63.7 µM (active): Potency [8]
inactive and 74 µM (active): Potency [5]
inactive: Potency [1] | Potency [2] | Potency [4] | max activation [6] -2.4% | Potency [7]

Cc1ccccc1Cl
inactive: Potency [1] | Potency [2] | Potency [3] | Potency [4] | Potency [8] | Potency [7] | Potency [5]

Cc1cc(C)c(O)c(C)c1
48.6 µM (active) and inactive: Potency [2]
active: Potency [5] 71 µM
inactive: Potency [1] | Potency [3] | Potency [4] | Potency [7]
30.6 µM (active) and inactive: Potency [8]
